# Screens: PubChem, National Center for Advancing Translational Sciences (NCATS)
# Pf Dd2 growth = qHTS Primary assay for Inhibitors of Plasmodium falciparum Dd2 growth in vitro; Potency, µM (doses to about 28.9 µM), inactives show top-dose activity, negative = inhibition, usual class: inhibitors; P. falciparum Dd2 growth, SYBR Green, 72 h; actives 4.3% (n = 120,000); active = well fitted inhibition curve with a large enough effect;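 note: plate controls were DMSO vehicle for no effect and reference drug for full effect; nearly all actives have a fitted effect of over 65% in size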
#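 Readout: SYBR Green fluorescence, 485 nm excitation, 535 nm emission, after ~16 h lysis at 37C. Before that, Dd2-infected red cells (2.5% hematocrit) grew 72 h with compound, 29 uM top final concentration.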
# * = called active by the depositor; i = inactive; [ ] = another dose, or the depositor's remark. This is one part of a sample in which hits are shown more often than they occur. Potency is the fitted concentration of half-maximal effect.
SMILES,Pf Dd2 growth
COC[C@@H]1CN(C(=O)CC(C)C)C[C@H]1c1nc(C)no1,43%
CCn1c(CO)nnc1C1CC(NC(=O)Cn2ncc3ccccc32)C1 (configuration not stated),4%
CCOc1ccc(-n2c(/C=C/c3cccc(F)c3)nc3cc(OC)c(OC)cc3c2=O)cc1,i
CCn1ccc2cc(S(=O)(=O)N3CCC(C(=O)NCCc4ccc(SC)cc4)CC3)ccc21,8.9µM*
COc1ccc(Nc2ncc(-c3cccnc3)c3c2OCC3)cc1,i
CN(C)C(=O)c1cccnc1OC1CCN(S(=O)(=O)c2cc(F)cc(F)c2)C1 (configuration not stated),4%
Cc1n[nH]c(C)c1CNc1cc(C2CC(O)C2)ncn1 (configuration not stated),8%
COc1ccc(Cn2c(C(=O)O)c(CNCc3ccccc3F)c3ccc(OC)cc32)cc1,8.9µM*
CC(C)CCN1C(=O)CC[C@]2(C(=O)NCc3ccncc3)CCCC[C@@H]12,10%
COc1ccccc1NC(=O)N1CCC(N(C(=O)C2CC2)C2CCOCC2)CC1,4.5µM*
CC(C)c1cc(C(=O)N(C)CCc2noc(C3CC3)n2)nc2ncnn12,-13%
COCC1CN(C(C)=O)CC12CCN(S(=O)(=O)c1ccc(OC)cc1)CC2 (configuration not stated),-11%
Cc1cccc(C)c1-c1nc(C(=O)NCc2cccnc2)n2ccccc12,-19%
CC(=O)N1CCCN(Cc2nc(-c3cccc(C(F)(F)F)c3)oc2C)CC1,-18%
CCOc1ccccc1CN1CCC2(CCN(C(=O)C3CCCC3)CC2)Oc2ccccc21,-17%
O=C(c1cnccn1)N1CCCC(Cc2nc(C3CCOCC3)no2)C1 (configuration not stated),30%
CNC(=O)CCC[C@H]1NC[C@@H]2CC1CN(Cc1ccccc1)C2,-26%
Cc1nn(CCC#N)c(C)c1[C@@H]1C=C[C@@H](NC(=O)CCCC(=O)O)C1,-14%[44.1 µM]
O=C1NN=C(C2CC2)C12CCN([S+](=O)([O-])c1cccc(C(F)(F)F)c1)CC2,-12%
C[C@H]1CCCN1C(=O)c1nnc(CNc2ccccc2Cl)n1-c1ccccc1,-7%[44.1 µM]
C#CCOc1ccc(-c2nnc(Nc3ccc(NC(C)=O)cc3)c3ccccc23)cc1,44%
O=C(Cc1cccc(F)c1)N1CCC(c2n[nH]c(=O)n2Cc2ccc(F)cc2)CC1,-3%
Cc1noc(C)c1-c1nccc2c(=O)cc(-c3cccnc3)oc12,-3%[44.1 µM]
O=C(NCc1cccc(Cl)c1)c1cc2ccc3cccnc3c2[nH]1,13µM*
O=C1NCCOCCN(C(=O)Cc2cccc(F)c2)[C@H]2CCC[C@@H]12,40%
SMILES,Pf Dd2 growth
COc1cc(CN2CC=C(C)CC2)ccc1OCC(O)CN1CCSCC1 (configuration not stated),-14%
COc1ccc(NC(=O)Cn2cccc2-c2nc(-c3ccc(F)cc3)no2)cc1Cl,11µM*
CCN1CCC(N(Cc2cccc(OC)c2)C(=O)Nc2ccc(C)cc2Cl)CC1,-14%
CCOC(=O)c1ccc2c(c1)[C@@H]1C=CC[C@@H]1[C@H](c1cccc(OC)c1OC)N2,0.45µM*
CC1=C[C@@H](CNC(=O)c2ccccc2)[C@H](C(C)C)C[C@H]1Cc1nnc(-c2cncn2C)o1,-6%[44.1 µM]
O=C(CCC[C@@H]1[C@H]2CCCN3CCC[C@@H](CN1Cc1cccnc1)[C@@H]23)Nc1cccnc1,i
CCC(=O)N1Cc2ccccc2CC2(CCN(CC3CCNCC3)C2)C1 (configuration not stated),8%
COc1ccc(NC(=O)C2=NO[C@@H]3CN(Cc4ccc(F)cc4)C[C@H]23)cc1,i
O=C(COc1ccc(F)cc1)NCC(=O)N1CCCCCCNC(=O)CC1c1ccccc1 (configuration not stated),-12%
COc1ccc(NC(=O)c2ccc3c(=O)n4nc(Nc5ccccc5C)sc4nc3c2)cc1,-10%
Cc1cc(-c2ccccc2)nc(CN2CC[C@@](O)(C3CCC3)[C@H](C)C2)n1,10µM*
Cc1ccc(C)c(S(=O)(=O)N2CCN(C3CCN(Cc4cccnc4)C3=O)CC2)c1 (configuration not stated),i
CC(=O)N1C[C@@H](C(=O)NCCc2c(C)noc2C)[C@H](c2nc(C)no2)C1,-20%
Cc1nnc2n1CCC(N(C)C(=O)CCc1c[nH]c3ccccc13)CC2 (configuration not stated),i
O=C(Cn1nc2n(c1=O)CCCC2)N1CCN(c2ccccc2F)CC1,-17%
COCc1ccc2c(c1)c(OC(C)(C)C(=O)NCCCn1ccnc1)nn2Cc1ccccc1,-13%
NC(=O)c1cccc(CN2CCC3(Cc4ccccc4N(C(=O)C4CCCC4)C3)C2)c1 (configuration not stated),-23%
O=C(NC1CCCCC1)N1CCC(c2noc(-c3cnccn3)n2)C1 (configuration not stated),1%[5.79 µM]
O=C(Nc1cccc(C(F)(F)F)c1)N[C@H]1CO[C@H]2[C@@H]1OC[C@H]2OC(=O)Nc1ccccc1,-27%
c1ccc(CCCNc2ncncc2-c2nc(-c3ccccc3)no2)cc1,i
O=C(O)CCC(=O)N1Cc2ccccc2CC2(CCCN(Cc3ccncc3)C2)C1 (configuration not stated),0%
COc1cccc(-c2cc(C(=O)Nc3cc(OC)c(OC)c(OC)c3)on2)c1,-13%[0.594 µM]
c1csc(CN2Cc3[nH]cnc3C[C@H]2c2nc(-c3ccncc3)no2)c1,i
COC(=O)[C@H](Cc1ccc(OC)cc1)NC(=O)[C@@H]1CNCCN1S(=O)(=O)c1ccccc1,i
Cc1c(F)cccc1NC(=O)C1CCN(C(=O)c2ncn3c2COC(c2ccc(F)cc2)C3)CC1 (configuration not stated),i
SMILES,Pf Dd2 growth
CCc1ccc(C(=O)N2CCCC(c3noc(-c4cc5c(=O)[nH]c(C)cn5n4)n3)C2)cc1 (configuration not stated),0.89µM*
CC(=O)N1Cc2ccccc2CC2(CCN(CC3CCCC3)CC2)C1,-26%
C=Cc1ccc(Cn2c(C)c(CNCc3cccc(Br)c3)c(C(=O)O)c2C)cc1,-17%
COc1ccc2nc3sc(C(=O)Nc4ccccc4F)cc3cc2c1,9%
C=CCN1CCN(C(=O)CCC[C@@H]2[C@H]3CCCN4CCC[C@@H](CN2C(=O)c2ccccc2)[C@@H]34)CC1,10µM*
O=C(NCc1ccncc1)C1CN(Cc2cccnc2)CC12CCOCC2 (configuration not stated),8%
O=C(NCc1ccco1)N1CCOc2ccc(CN3CCc4ccccc4C3)cc2C1,-18%
Cc1nc(CC2CCN(C(=O)c3cccn3C)CC2)n[nH]1,-3%
COCC(=O)N[C@H]1C[C@@H](Cc2cc(-c3ccc(OC)cc3)on2)C1(C)C,2µM*
O=C(Cc1cccnc1)NCC(=O)N1CCCCCCNC(=O)CC1c1ccccc1 (configuration not stated),-1%
COc1ccccc1CN1CCC2(CC1)OC(=O)N(Cc1ccccc1F)C2(C)c1ccccc1 (configuration not stated),4µM*
CCn1ccnc1CN1CCc2[nH]cnc2C1c1ccc(OC)c(F)c1F (configuration not stated),-25%
O=C1Nc2cc(Cl)ccc2C(=O)N2CC[C@H](NS(=O)(=O)c3cccs3)[C@@H]12,i
CC(C)CNC(=O)CN1CN(c2ccccc2)C2(CCN(C(=O)NC3CCCCC3)CC2)C1=O,1.6µM*
CCc1cc(C(=O)NCc2ccc(F)cc2)no1,8%
